Test [1] relates to Wnt5a (protein binding on small-molecule microarray). In words: small molecules binding Wnt5a protein – biophysical, small-molecule microarray, 635/667 nm fluorescence, primary screen (AID 1142).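 Also: fluorescence read at 667 nm with signal to noise per printed feature.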 The note with it: 635 nm fluorescence, higher = more signal.
Test [2] in a line: ATP-based viability of Huh7 replicon cells – cell-based, CellTiter-Glo luminescence, basal, 48 h, cytotoxicity control for HCV replication inhibitor project, primary screen (AID 1143).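 Also: Huh7 hepatoma cells carrying a hepatitis C replication reporter with no stimulus; test concentration not given here.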 To be noted: higher = more signal, called active from +8 up or from −8 down. For orientation: In antiviral work, replicon cells carry a viral genome segment that copies itself.
The nature of test [3]: Pseudomonas biofilm growth suppression – PAO1 strain, BacTiter-Glo luminescence, LB-PBS, primary screen (AID 1144). The note with it: P. aeruginosa PAO1 biofilm, 12 h, higher = more signal.
A short description of test [4]: basal CRE-LacZ reporter activity in PC12 – cell-based, unstimulated, primary screen (AID 1145). The note with it: no forskolin, luminescence, 4.5 h, higher = more signal, called active from +8 up or from −8 down.
The nature of test [5]: forskolin-driven CRE-LacZ activity in PC12 – cell-based, CRE-LacZ reporter, forskolin-stimulated, primary screen (AID 1146).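 Also: PC12 cells with 6xCRE LacZ reporter stimulated by forskolin 10 µM; beta-galactosidase reporter signal reflecting CREB driven transcription.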 To be noted: luminescence, 4.5 h, higher = more signal, called active from +8 up or from −8 down.
The target in test [6] is Streptavidin (Streptomyces avidinii) (UniProt P22629). In words: compounds binding control protein streptavidin – biophysical, small-molecule microarray, 635/667 nm fluorescence, artefact control for SMM compound annotation, primary screen (AID 1147).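 Also: signal reflects streptavidin binding to arrayed compounds as a control protein.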 The note with it: higher = more signal.
Chain of Streptavidin (Streptomyces avidinii) (P22629 whole entry, looked up): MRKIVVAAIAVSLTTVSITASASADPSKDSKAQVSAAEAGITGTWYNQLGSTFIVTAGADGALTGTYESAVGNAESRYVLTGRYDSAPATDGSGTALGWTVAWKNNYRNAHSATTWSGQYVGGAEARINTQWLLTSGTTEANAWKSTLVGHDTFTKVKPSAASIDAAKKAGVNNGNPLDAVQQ
Test [7] can be described thus: probe aInhba binding on compound microarray – biochemical, small-molecule microarray, 635/667 nm fluorescence, primary screen (AID 1148).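 Also: score merges 667nm spot fluorescence with signal-to-noise for antibody binding to printed compounds.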 The note with it: higher = more signal.
In test [8] the target is Torsin-1A (Homo sapiens) (UniProt O14656). Put plainly: TOR1A wild-type binding on microarray – cell lysate, small-molecule microarray, lysate, 635/667 nm, primary screen (AID 1149). The note with it: COS7 hTOR1A-WT lysate, 635 nm fluorescence, higher = more signal.
Chain of Torsin-1A (Homo sapiens) (O14656 whole entry, looked up): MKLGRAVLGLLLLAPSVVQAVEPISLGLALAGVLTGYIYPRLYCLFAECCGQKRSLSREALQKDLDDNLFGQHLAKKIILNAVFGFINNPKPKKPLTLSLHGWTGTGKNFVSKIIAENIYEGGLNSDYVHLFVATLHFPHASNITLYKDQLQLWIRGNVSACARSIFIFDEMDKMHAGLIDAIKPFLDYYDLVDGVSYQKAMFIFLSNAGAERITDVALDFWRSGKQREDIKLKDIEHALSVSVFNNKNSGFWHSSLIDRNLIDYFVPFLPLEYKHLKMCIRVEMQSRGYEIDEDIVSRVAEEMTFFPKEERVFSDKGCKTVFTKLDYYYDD
For test [9] the target is unchanged. In words: torsin A mutant lysate binding on microarrays – cell lysate, small-molecule microarray, COS7 lysate, 635/667 nm fluorescence, primary screen (AID 1150).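 Also: score pools 667 nm emission and signal to noise measuring lysate protein binding.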 The note with it: COS7 hTOR1A mutant lysate, 635 nm fluorescence, higher = more signal.
In test [10] the test system is Sonic hedgehog protein (Shh). Put plainly: Sonic hedgehog microarray binding compounds – biochemical, small-molecule microarray, 635/667 nm fluorescence, primary screen (AID 1151).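 Also: Shh protein binding to compounds spotted on small-molecule microarray slides; score combines spot fluorescence intensity with signal-to-noise across triplicate slides.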 The note with it: 635 nm fluorescence, higher = more signal.

Data on 14 compounds can be found in PubChem BioAssay.

The structures appear in SMILES notation. The source made the active and inactive calls. Unless noted, no rule for the calls is given here.

`Cc1ccc(S[C@]2(C(=O)NCCCN(C)C)CC(=O)N(C3Cc4ccccc4C3)[C@@H]2c2ccc(CO)cc2I)cc1`: the composite z-score is -0.283 in test [1]; 0.372 in test [6]; -0.182 in test [7]; -1.5 with Torsin-1A (Homo sapiens) [8]; -1.04 in the test with Torsin-1A (Homo sapiens) [9]; -0.348 in test [10]. For the same compound, the z-score is -1.5 (inactive) in [2], 0.505 (inactive) in test [3], 0.155 (inactive) in test [4] and 2.5 (inactive) in [5].

Regarding `[N-]=[N+]=Nc1ccccc1[C@H]1OC(c2ccc(OCCCO)cc2)=N[C@@]1(Cc1ccccc1)C(=O)NCC(O)CO` (stereo not given in full), the composite z-score is 0.96 in test [1]; 0.211 in [6]; 0.121 in test [7]; 0.36 with Torsin-1A (Homo sapiens) [8]; 0.807 in the test with Torsin-1A (Homo sapiens) [9]; -1.32 in [10]. The z-score in test [2] is -2.87 (inactive); in [3], -0.48 (inactive); in test [4] it was -1.49 (inactive); in test [5], -1.2 (inactive).

With `COC(=O)C(CC#Cc1ccc2c(c1)[C@]1(C(=O)N2)[C@H](C(=O)N2CCc3cc(OC)c(OC)cc3C2)[C@H]2C(=O)O[C@H](c3ccccc3)[C@H](c3ccccc3)N2[C@@H]1c1ccccc1OCCO)C(=O)OC`, the composite z-score in test [1] turned out to be 0.345; in test [6], 1; in [7] it was 0.0561; in the test with Torsin-1A (Homo sapiens) [8], 0.885; with Torsin-1A (Homo sapiens) [9], 1.15; in test [10], 1.99. The z-score in test [2] is -2.91 (inactive); in test [3], -0.375 (inactive); in test [4], -0.168 (inactive); in test [5] it was 0.214 (inactive).

As to `COC(=O)[C@@]1(Cc2ccccc2)[C@H]2c3cc(C(=O)N(C)C)n(Cc4ccc(S(C)(=O)=O)cc4)c3C[C@H]2CN1C(=O)c1ccccc1`, the composite z-score is 0.493 in test [1]; 2.48 in test [6]; 0.496 in test [7]; -0.178 with Torsin-1A (Homo sapiens) [8]; 1.13 with Torsin-1A (Homo sapiens) [9]; -0.68 in test [10]. Moreover, the z-score in test [2] was -1.6 (inactive); in [3], -0.361 (inactive); in test [4], 0.39 (inactive); in test [5], 1.02 (inactive).

On to `CN1C(=O)C2C(C3CC3)C=C3CN(Cc4cccc(Cl)c4)[C@@H]([C@@H](O)Cc4ccccc4)C3C2C1=O` (stereo not given in full), for which the composite z-score in test [1] is -0.103; in test [6], 0.599; in test [7], -0.0221; with Torsin-1A (Homo sapiens) [8] it was 0.667; with Torsin-1A (Homo sapiens) [9] it was 0.342; in test [10], 1.78. Also, the z-score is -1.85 (inactive) in test [2], -0.0257 (inactive) in test [3], 5.58 (inactive) in test [4] and 0.349 (inactive) in test [5].

As for `O=C1C2C=CC(C(O)c3c(F)cccc3Cl)N(Nc3ccc([N+](=O)[O-])cc3)C2C(=O)N1c1ccccc1` (stereo not given), the composite z-score turned out to be 0.469 in test [1]; 1.26 in [6]; 0.142 in [7]; 0.414 with Torsin-1A (Homo sapiens) [8]; 1.03 with Torsin-1A (Homo sapiens) [9]; 1.01 in test [10]. The z-score was -1.39 (inactive) in test [2], -1.44 (inactive) in test [3], -0.0787 (inactive) in test [4] and 0.329 (inactive) in test [5].

On to `CCOC(=O)C1=CC[C@@H](c2ccc(OC)cc2)N(S(=O)(=O)c2ccc(C)cc2)[C@H]1c1ccc(C)cc1`, for which the composite z-score in test [1] is 0.151; in [6] it was 0.778; in [7], 0.1; with Torsin-1A (Homo sapiens) [8] it was -0.414; with Torsin-1A (Homo sapiens) [9] it was 0.308; in [10] it was -0.625. Besides, the z-score was -2.4 (inactive) in test [2], 0.12 (inactive) in [3], -0.415 (inactive) in [4] and -0.24 (inactive) in test [5].

`C=CCC(OC(C)=O)[C@@H]1[C@@H](N(Cc2ccc(-c3cccc(C(F)(F)F)c3)o2)C(=O)c2ccc(-c3ccccc3)cc2)c2cc(OCCCO)ccc2N1C(=O)c1ccc2ccccc2c1` (stereo not given in full): the composite z-score was -0.0266 in test [1]; 0.177 in test [6]; -0.0279 in test [7]; -0.756 with Torsin-1A (Homo sapiens) [8]; -0.322 in the test with Torsin-1A (Homo sapiens) [9]; 1.57 in [10]. Also, the z-score in test [2] was -0.87 (inactive); in test [3], -0.491 (inactive); in test [4], -0.477 (inactive); in [5], 0.308 (inactive).

In the case of `[N-]=[N+]=NCc1ccccc1[C@@H]1OC(c2ccc(OCCCO)cc2)=N[C@]1(Cc1ccccc1N=[N+]=[N-])C(=O)NCC(O)CO` (stereo not given in full), the composite z-score in test [1] is 0.88; in test [6], 1.74; in [7], 0.791; in the test with Torsin-1A (Homo sapiens) [8], 0.553; in the test with Torsin-1A (Homo sapiens) [9], 1.65; in [10], -0.771. Moreover, the z-score in test [2] was -1.49 (inactive); in test [3], 0.12 (inactive); in test [4], 0.47 (inactive); in test [5] it was -0.806 (inactive).

Turning to `CN(C)CCCNC(=O)[C@@]1(Cc2ccccc2I)c2ccccc2C(=O)N(C2CCCCC2)[C@H]1c1ccc(CO)cc1`, the composite z-score turned out to be 0.418 in test [1]; 1.19 in [6]; 0.41 in [7]; 0.305 with Torsin-1A (Homo sapiens) [8]; 0.794 with Torsin-1A (Homo sapiens) [9]; 0.618 in test [10]. Besides, the z-score in test [2] was -5.91 (inactive); in [3] it was 1.69 (inactive); in test [4], 2.12 (inactive); in [5] it was 1.76 (inactive).

In the case of `CN(C)CCCNC(=O)[C@@]1(C)c2ccccc2C(=O)N(Cc2ccc(OC(F)(F)F)cc2)[C@H]1c1ccc(CO)cc1`, the composite z-score is -0.13 in test [1]; -1.04 in test [6]; 0.0778 in [7]; -0.924 in the test with Torsin-1A (Homo sapiens) [8]; 0.332 with Torsin-1A (Homo sapiens) [9]; 0.447 in [10]. Further, the z-score was -2.14 (inactive) in test [2], -1.04 (inactive) in test [3], 1.06 (inactive) in test [4] and -0.175 (inactive) in test [5].

Consider `C=C(COC)C(=O)CC[C@H](OC(=O)c1cccnc1)c1ccc(OCCO)cc1`, for which the composite z-score in [1] was determined as 0.965; in test [6], 0.257; in [7], 0.103; with Torsin-1A (Homo sapiens) [8], 0.613; with Torsin-1A (Homo sapiens) [9], 1.43; in test [10] it was 2.4. For the same compound, the z-score in test [2] is -2.1 (inactive); in [3], 0.385 (inactive); in test [4], 1.54 (inactive); in [5] it was 0.755 (inactive).

Regarding `CCOC(=O)C[C@H]1[C@H](OC(=O)c2ccccc2-c2ccccc2)[C@@H](NC(=O)C2CCCCC2)c2cc(OCCCO)ccc2N1C(=O)c1ccc2ccccc2n1`, the composite z-score was determined as 0.243 in test [1]; 0.155 in test [6]; 0.222 in [7]; 0.237 with Torsin-1A (Homo sapiens) [8]; 0.133 in the test with Torsin-1A (Homo sapiens) [9]; 0.897 in test [10]. In addition, the z-score is -0.911 (inactive) in test [2], 0.507 (inactive) in test [3], 4.83 (inactive) in [4] and 1.51 (inactive) in [5].

Consider `C=CCC(OC(C)=O)[C@@H]1[C@@H](N(Cc2ccc(-c3cccc(C(F)(F)F)c3)o2)C(=O)Cc2ccc(F)cc2)c2cc(OCCCO)ccc2N1C(=O)Cc1ccc2ccccc2c1` (stereo not given in full), for which the composite z-score in test [1] is -0.268; in [6], -0.426; in test [7] it was -0.114; in the test with Torsin-1A (Homo sapiens) [8], -0.761; with Torsin-1A (Homo sapiens) [9], -0.673; in test [10], 0.404. Besides, the z-score in test [2] was -0.229 (inactive); in test [3] it was -1.1 (inactive); in test [4] it was -0.374 (inactive); in test [5] it was 0.767 (inactive).
